This passage reports max response and outcome results from PubChem BioAssay (NCATS).

Each structure is given as a SMILES string. Where “and” joins values, the source holds several entries; their conditions need not be identical. Equal values may be shown once. Values without a mark were called inactive. Calls of active or inactive are those of the source. No rule for the calls is given here.
Also: 0% is about no effect.

Chain of Nuclear receptor subfamily 1 group I member 2 (Rattus norvegicus) (Q9R1A7 whole entry, looked up): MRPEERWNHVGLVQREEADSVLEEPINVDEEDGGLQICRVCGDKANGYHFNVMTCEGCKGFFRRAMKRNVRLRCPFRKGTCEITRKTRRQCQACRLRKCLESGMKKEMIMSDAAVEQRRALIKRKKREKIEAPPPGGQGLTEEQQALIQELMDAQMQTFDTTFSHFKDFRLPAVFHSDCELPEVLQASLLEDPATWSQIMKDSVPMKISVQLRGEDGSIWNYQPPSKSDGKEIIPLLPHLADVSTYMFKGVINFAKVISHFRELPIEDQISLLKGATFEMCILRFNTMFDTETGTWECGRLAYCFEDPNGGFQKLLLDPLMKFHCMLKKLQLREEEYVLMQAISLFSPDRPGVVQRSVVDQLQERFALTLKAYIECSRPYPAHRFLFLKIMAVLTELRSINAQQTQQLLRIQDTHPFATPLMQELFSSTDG

The first assay has as its target Nuclear receptor subfamily 1 group I member 2 (Rattus norvegicus) (UniProt Q9R1A7). In words: qHTS assay for small molecule activators of the rat pregnane X receptor (rPXR) signaling pathway (AID 651751). The conditions noted are these: rPXR reporter cells, luciferase (One-Glo), 24 h. A general note: qHTS replaces the single test concentration by a dilution series.
Regarding `C=CCN=C=S`, the max response is 3.71%.
Still for that read-out and setting: the same measure for `COCC(C)N(C(=O)CCl)c1c(C)csc1C` (stereo not given): 2.96%.
Same read-out and setting: for `O=C(O)C(Cl)(Cl)Cl` the value was 6.71% and 3.85%.
The same measure, in the same setting: the same measure for `C[C@H]1CCC[C@H](O)CCCCCc2cc(O)cc(O)c2C(=O)O1`: -2.32%.
For `CCCCCCCCOC(=O)c1ccccc1C(=O)OCCCCCCCC`, the max response was -1.02% and 3.16%.
As to `S=C=S`, the max response was -0.686%.
On the same count and under the same terms, the same measure for `O=C1CCO1`: -3.35%.
For `N#CN`, the max response was 6.95%.

System in the next assay: not listed separately
In words: qHTS assay for small molecule activators of the human pregnane X receptor (PXR) signaling pathway (AID 720659). The note with it: DPX-2 HepG2 CYP3A4-luciferase, 24 h; series mostly up to 92.3 µM.
For the compound `C=CCN=C=S`, the compound was classed as inactive.
With `O=C(O)C(Cl)(Cl)Cl`, the call was inactive.
Still for that read-out and setting: the same measure for `CCCCCCCCOC(=O)c1ccccc1C(=O)OCCCCCCCC`: “inactive”; for `S=C=S`: “inactive”.
As to `O=C1CCO1`, the result was inactive.
On the same count and under the same terms, the same measure for `O=[N+]([O-])c1ccc(F)c([N+](=O)[O-])c1`: “inactive”.
On the same count and under the same terms, for `N#CN` the value was “inactive”.
